Data: the supplement of paper PMC7393113
Where a name gives a salt, the structure may show the parent alone. ± gives the standard deviation of the averaged measurements.

Test system: iBMDM (immortalised mouse bone-marrow-derived macrophages), LPS-stimulated
Assay: mitochondrial superoxide (MitoSOX fluorescence) fold increase over unstimulated control; higher = more LPS-induced mitochondrial ROS (less inhibition)
Settings: inhibitor concentration: 500 nM, LPS: 100 ng/ml
Method in brief: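 After 20 h in phenol-red-free 1% FCS/DMEM in black 96-well plates, immortalised mouse bone-marrow-derived macrophages were exposed to kinase inhibitors (500 nM) for 30 min, 1 μM MitoSox for 10 min and then LPS (100 ng/ml). A ClarioStar plate reader recorded fluorescence at 510/580 nm every 60 min for 4 h. The reported mitochondrial superoxide is the mean fold induction versus untreated macrophages over triplicate wells.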

Compound	mitochondrial superoxide (time after LPS: 1 h)	mitochondrial superoxide (time after LPS: 2 h)	mitochondrial superoxide (time after LPS: 4 h)
Cc1c(C(=O)N2CCOc3ccc(-c4ccc(N)nc4)cc3C2)ccc(S(C)(=O)=O)c1F	1.112 ± 0.0078	1.25 ± 0.064	1.32 ± 0.059
COc1cc2ncnc(Nc3cccc(Cl)c3)c2cc1OC [AG-1478 (Tyrphostin AG-1478)]	1.11 ± 0.082	1.54 ± 0.039	1.65 ± 0.057
COc1cc2c(Oc3ccc4[nH]c(C)cc4c3F)ncnc2cc1OCCCN1CCCC1 [Cediranib (AZD2171)]	1.65 ± 0.088	1.65 ± 0.079	1.78 ± 0.081
Cc1ccc(Nc2nccc(N(C)c3ccc4c(C)n(C)nc4c3)n2)cc1S(N)(=O)=O	1.46 ± 0.059	1.563 ± 0.0056	1.65 ± 0.11
COc1cc2nccc(Oc3ccc(NC(=O)Nc4cc(C)on4)c(Cl)c3)c2cc1OC [Tivozanib (AV-951)]	1.14 ± 0.031	1.17 ± 0.037	1.24 ± 0.024
C[C@@H](N)[C@H]1CC[C@H](C(=O)Nc2ccncc2)CC1	1.56 ± 0.061	1.67 ± 0.11	1.71 ± 0.065
C=CC(=O)Nc1cccc(Nc2nc(Nc3ccc(N4CCN(C(C)=O)CC4)cc3OC)ncc2C(F)(F)F)c1	1.49 ± 0.069	1.49 ± 0.063	1.65 ± 0.12
Cc1nc(NC(=O)N2CCC[C@H]2C(N)=O)sc1-c1ccnc(C(C)(C)C(F)(F)F)c1	1.3 ± 0.032	1.46 ± 0.052	1.7 ± 0.057
O=C(O)[C@]1(Cc2cccc(Nc3nccs3)n2)CC[C@@H](Oc2cccc(Cl)c2F)CC1	1.22 ± 0.027	1.39 ± 0.086	1.51 ± 0.044
CCCCOc1c(C(=O)c2c(F)cc(C)cc2F)c[nH]c2nncc1-2	1.16 ± 0.027	1.25 ± 0.066	1.37 ± 0.036
CCc1cc(Nc2nccc(-c3c(-c4ccc(OC)c(C(=O)Nc5c(F)cccc5F)c4)nc4ccccn34)n2)c(OC)cc1N1CCC(N2CCN(S(C)(=O)=O)CC2)CC1	1.3 ± 0.016	1.4 ± 0.079	1.5 ± 0.03
CNC(=O)Nc1ccc(-c2nc(N3CC4CCC(C3)O4)c3cnn(C4CCC5(CC4)OCCO5)c3n2)cc1	1.26 ± 0.075	1.45 ± 0.028	1.58 ± 0.024
C=CC(=O)Nc1ccc2ncnc(Nc3cccc(Br)c3)c2c1	1.12 ± 0.053	1.29 ± 0.027	1.3 ± 0.061
Nc1cc(C(F)(F)F)c(-c2cc(N3CCOCC3)nc(N3CCOCC3)n2)cn1 [BKM120 (NVP-BKM120, Buparlisib)]	1.33 ± 0.034	1.41 ± 0.024	1.53 ± 0.05
O=C1C(c2c(O)[nH]c3ccccc23)=Nc2ccccc21 [Indirubin]	1.22 ± 0.026	1.34 ± 0.073	1.42 ± 0.048
CCS(=O)(=O)c1cccc(-c2cc(C(=O)NC3CCN(C)CC3)c(C)c3[nH]c4ncc(C)cc4c23)c1	1.31 ± 0.05	1.48 ± 0.079	1.64 ± 0.098
COc1cccc(-c2cc(=O)c3ccccc3o2)c1N	1.48 ± 0.098	1.57 ± 0.021	1.67 ± 0.04
Cc1ccc(NC(=O)c2cccc(C(C)(C)C#N)c2)cc1Nc1ccc2ncn(C)c(=O)c2c1	1.07 ± 0.05	1.14 ± 0.084	1.349 ± 0.011
CNC(=O)c1ccccc1Nc1nc(Nc2ccc(N3CCOCC3)cc2OC)ncc1Cl	1.12 ± 0.084	1.11 ± 0.056	1.23 ± 0.081
CCc1cnn2c(NCc3ccc[n+]([O-])c3)cc(N3CCCC[C@H]3CCO)nc12	1.28 ± 0.066	1.33 ± 0.055	1.63 ± 0.066
COc1cc(Nc2ncc(F)c(Nc3ccc4c(n3)N(COP(=O)(O)O)C(=O)C(C)(C)O4)n2)cc(OC)c1OC [Fostamatinib (R788)]	1.29 ± 0.026	1.429 ± 0.0045	1.71 ± 0.034
Oc1cc(O)cc(/C=C/c2ccc(O)c(O)c2)c1 [Piceatannol]	1.13 ± 0.0055	1.15 ± 0.013	1.23 ± 0.041
O=Nc1c(-c2c(O)[nH]c3cc(Br)ccc23)[nH]c2ccccc12	1.3 ± 0.081	1.43 ± 0.041	1.64 ± 0.067

Compound	mitochondrial superoxide (time after LPS: 1 h)	mitochondrial superoxide (time after LPS: 2 h)	mitochondrial superoxide (time after LPS: 4 h)
Nc1nc(NCCNc2ncc(-n3ccnc3)c(-c3ccc(Cl)cc3Cl)n2)ccc1[N+](=O)[O-]	1.17 ± 0.042	1.23 ± 0.024	1.31 ± 0.056
Cc1csc(-c2nnc(Nc3ccc(Oc4ncccc4-c4ccnc(N)n4)cc3)c3ccccc23)c1	1.35 ± 0.042	1.5 ± 0.038	1.67 ± 0.046
CCN(CC)CCCC(C)Nc1nc(C)cc(Nc2ccc3nc(C)cc(N)c3c2)n1 (stereo unspecified)	1.35 ± 0.041	1.53 ± 0.051	1.65 ± 0.15
CC(C)CCN1c2nc(Nc3cc(F)c(O)c(F)c3)ncc2N(C)C(=O)C1C (stereo unspecified)	1.14 ± 0.036	1.21 ± 0.047	1.321 ± 0.0097
Cc1nc(N)sc1-c1ccnc(Nc2ccc(N3CCOCC3)cc2)n1	1.49 ± 0.063	1.55 ± 0.023	1.7 ± 0.02
COCCOc1ccc2c(c1)ncn2-c1ccc2cccc(N3CCC(N)CC3)c2n1	1.15 ± 0.048	1.19 ± 0.035	1.3 ± 0.038
Cc1cc(O)c2c(c1)C(=O)c1cccc(O)c1C2=O [Chrysophanic Acid]	1.29 ± 0.11	1.36 ± 0.097	1.48 ± 0.022
O=C(NCc1ccccc1)c1csc(Nc2ccncn2)n1 [Thiazovivin]	1.11 ± 0.012	1.2 ± 0.078	1.29 ± 0.11
Cn1cc(-c2ccc3nnc(Sc4ccc5ncccc5c4)n3n2)cn1	1.33 ± 0.036	1.4 ± 0.04	1.525 ± 0.0078
Cn1cc(-c2[nH]c3cc(NC(=O)[C@H](N)C4CCCCC4)cc4c3c2C=NNC4=O)cn1	1.15 ± 0.062	1.15 ± 0.043	1.27 ± 0.029
CS(=O)(=O)CCNCc1ccc(-c2ccc3ncnc(Nc4ccc(OCc5cccc(F)c5)c(Cl)c4)c3c2)o1	1.6 ± 0.073	1.72 ± 0.07	1.89 ± 0.18
Cc1cc(C(C)Nc2ccccc2)c2nc(N3CCOCC3)cc(=O)n2c1 (stereo unspecified)	1.51 ± 0.032	1.66 ± 0.072	1.74 ± 0.094
NC1(Cc2ccc(Cl)cc2)CCN(c2ncnc3[nH]ccc23)CC1	1.31 ± 0.037	1.43 ± 0.058	1.68 ± 0.021
CCN1CCN(c2ccc(Nc3cc(N(C)C(=O)Nc4c(Cl)c(OC)cc(OC)c4Cl)ncn3)cc2)CC1	1.2 ± 0.021	1.24 ± 0.035	1.35 ± 0.06
OCCn1cc(-c2cnc3nnn(Cc4ccc5ncccc5c4)c3n2)cn1	1.37 ± 0.059	1.41 ± 0.018	1.498 ± 0.0039
O=C(NCCCNc1nc(Nc2cccc(NC(=O)N3CCCC3)c2)ncc1I)c1cccs1	1.14 ± 0.041	1.18 ± 0.036	1.13 ± 0.051
CN1CCN(c2cccc(Nc3nc4c(-c5ccc(S(C)(=O)=O)cc5)cccn4n3)c2)CC1	1.28 ± 0.037	1.45 ± 0.058	1.65 ± 0.051
O=c1cc(N2CCOCC2)oc2c1ccc1ccccc12	1.13 ± 0.049	1.11 ± 0.062	1.17 ± 0.062
C[S+]([O-])c1ccc(-c2nc(-c3ccc(F)cc3)c(-c3ccncc3)[nH]2)cc1 (stereo unspecified)	1.39 ± 0.14	1.5 ± 0.16	1.6 ± 0.18
O=P(O)(O)C(O)(Cn1ccnc1)P(=O)(O)O [Zoledronic Acid]	1.27 ± 0.02	1.29 ± 0.085	1.4 ± 0.16
COc1ccc2cc(-c3nc(-c4ccc([S+](C)[O-])cc4)[nH]c3-c3ccncc3)ccc2c1 (stereo unspecified) [Tie2 kinase inhibitor]	0.981 ± 0.069	1.09 ± 0.058	1.19 ± 0.036
CC(=O)c1c(C)c2cnc(Nc3ccc(N4CCNCC4)cn3)nc2n(C2CCCC2)c1=O	1.45 ± 0.032	1.45 ± 0.037	1.49 ± 0.03
CN(C)CCOc1ccc(-c2nc(-c3ccncc3)c(-c3ccc4c(c3)CC/C4=N\O)[nH]2)cc1	1.07 ± 0.036	1.15 ± 0.075	1.31 ± 0.083

Compound	mitochondrial superoxide (time after LPS: 1 h)	mitochondrial superoxide (time after LPS: 2 h)	mitochondrial superoxide (time after LPS: 4 h)
CCn1c2ccccc2c2cc(Nc3ccnc(NCCCN4CCOCC4)n3)ccc21	1.41 ± 0.063	1.54 ± 0.086	1.67 ± 0.096
C=CC(=O)Nc1cccc(Sc2nc(Nc3ccc(N4CCN(C)CC4)cc3)ncc2Cl)c1	1.24 ± 0.09	1.26 ± 0.035	1.26 ± 0.032
O=C(NOC[C@H](O)CO)c1ccc(F)c(F)c1Nc1ccc(I)cc1F	1.589 ± 0.0074	1.64 ± 0.044	1.71 ± 0.083
Clc1ccc(Nc2nnc(Cc3ccncc3)c3ccccc23)cc1 [Vatalanib (PTK787) 2HCl]	1.42 ± 0.075	1.5 ± 0.09	1.53 ± 0.057
COc1ccc(-c2ccc3c(N4CCOC[C@@H]4C)nc(N4CCOC[C@@H]4C)nc3n2)cc1CO	1.14 ± 0.024	1.19 ± 0.031	1.25 ± 0.025
COC(=O)c1ccc2c(C(=Nc3ccc(N(C)C(=O)CN4CCN(C)CC4)cc3)c3ccccc3)c(O)[nH]c2c1 [Nintedanib (BIBF 1120)]	1.43 ± 0.015	1.5 ± 0.056	1.72 ± 0.037
CC(C)(C#N)c1ccc(N2C(=O)OCc3cnc4ccc(-c5cnc6ccccc6c5)cc4c32)cc1	1.4 ± 0.039	1.48 ± 0.056	1.676 ± 0.013
CCCS(=O)(=O)Nc1ccc(F)c(C(=O)c2c[nH]c3ncc(-c4ccc(Cl)cc4)cc23)c1F [Vemurafenib (PLX4032, RG7204)]	1.159 ± 0.0019	1.16 ± 0.015	1.17 ± 0.029
Cn1c(=O)c(F)c(Nc2ccc(I)cc2F)c2c(=O)n(C[C@@H](O)CO)cnc21	1.36 ± 0.021	1.39 ± 0.028	1.51 ± 0.055
C[C@@H](Oc1cc(-c2cnn(C3CCNCC3)c2)cnc1N)c1c(Cl)ccc(F)c1Cl	1.39 ± 0.038	1.5 ± 0.052	1.64 ± 0.079
Cn1cnc2c(F)c(Nc3ccc(Br)cc3F)c(C(=O)NOCCO)cc21	1.13 ± 0.046	1.26 ± 0.038	1.29 ± 0.028
CCN(CCO)CCCOc1ccc2c(Nc3cc(CC(=O)Nc4cccc(F)c4)[nH]n3)ncnc2c1 [Barasertib (AZD1152-HQPA)]	1.33 ± 0.093	1.39 ± 0.13	1.44 ± 0.13
Cc1ccc(F)c(NC(=O)Nc2ccc(-c3cccc4[nH]nc(N)c34)cc2)c1 [Linifanib (ABT-869)]	1.66 ± 0.077	1.72 ± 0.074	1.83 ± 0.067
NC(=O)c1cccc(-c2cc(Nc3ccc(OC(F)(F)F)cc3)ncn2)c1	1.14 ± 0.054	1.11 ± 0.054	1.21 ± 0.082
COC(=O)Nc1ccc(-c2nc(N3CCOCC3)c3cnn(C4CCN(C(=O)OC)CC4)c3n2)cc1	1.14 ± 0.026	1.13 ± 0.02	1.14 ± 0.024
COc1cc2c(Oc3ccc(NC(=O)C4(C(=O)Nc5ccc(F)cc5)CC4)cc3F)ccnc2cc1OCCCN1CCOCC1	1.25 ± 0.022	1.35 ± 0.034	1.48 ± 0.03
Cc1ccc2nc(NCCN)c3ncc(C)n3c2c1	1.43 ± 0.036	1.48 ± 0.027	1.63 ± 0.047
Cn1c(=O)n(-c2ccc(C(C)(C)C#N)cc2)c2c3cc(-c4cnc5ccccc5c4)ccc3ncc21 [BEZ235 (NVP-BEZ235, Dactolisib)]	1.47 ± 0.087	1.47 ± 0.084	1.61 ± 0.076
O=c1cc(N2CCOCC2)oc2c(-c3cccc4c3sc3ccccc34)cccc12	1.31 ± 0.028	1.4 ± 0.037	1.55 ± 0.042
O=S(=O)(c1cccc2cnccc12)N1CCCNCC1 [Fasudil (HA-1077) HCl]	1.03 ± 0.023	1.12 ± 0.041	1.31 ± 0.029
CCC(=O)N1CCN(c2ccc(-n3c(=O)ccc4cnc5ccc(-c6cnc7ccccc7c6)cc5c43)cc2C(F)(F)F)CC1 [Torin 1]	1.14 ± 0.024	1.24 ± 0.033	1.35 ± 0.044
